# Test results published in PubChem BioAssay.
# The source made the active and inactive calls. Unless noted, the rule behind the calls is not given here.
# Assays:
# [1] = tested on: Wnt5a (protein binding on small-molecule microarray); assay: small molecules binding Wnt5a protein – biophysical, small-molecule microarray, 635/667 nm fluorescence, primary screen (AID 1142); details: 635 nm fluorescence, higher = more signal;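 note: fluorescence read at 667 nm with signal to noise per printed feature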
# [2] = ATP-based viability of Huh7 replicon cells – cell-based, CellTiter-Glo luminescence, basal, 48 h, cytotoxicity control for HCV replication inhibitor project, primary screen (AID 1143); details: higher = more signal, called active from +8 up or from −8 down;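 note: Huh7 hepatoma cells carrying a hepatitis C replication reporter with no stimulus; test concentration not given here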
# [3] = Pseudomonas biofilm growth suppression – PAO1 strain, BacTiter-Glo luminescence, LB-PBS, primary screen (AID 1144); details: P. aeruginosa PAO1 biofilm, 12 h, higher = more signal
# [4] = basal CRE-LacZ reporter activity in PC12 – cell-based, unstimulated, primary screen (AID 1145); details: no forskolin, luminescence, 4.5 h, higher = more signal, called active from +8 up or from −8 down
# [5] = forskolin-driven CRE-LacZ activity in PC12 – cell-based, CRE-LacZ reporter, forskolin-stimulated, primary screen (AID 1146); details: luminescence, 4.5 h, higher = more signal, called active from +8 up or from −8 down;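 note: PC12 cells with 6xCRE LacZ reporter stimulated by forskolin 10 µM; beta-galactosidase reporter signal reflecting CREB driven transcription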
# [6] = target: Streptavidin (Streptomyces avidinii) (UniProt P22629); assay: compounds binding control protein streptavidin – biophysical, small-molecule microarray, 635/667 nm fluorescence, artefact control for SMM compound annotation, primary screen (AID 1147); details: higher = more signal;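 note: signal reflects streptavidin binding to arrayed compounds as a control protein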
# Sequence of Streptavidin (Streptomyces avidinii) (P22629 whole entry, looked up): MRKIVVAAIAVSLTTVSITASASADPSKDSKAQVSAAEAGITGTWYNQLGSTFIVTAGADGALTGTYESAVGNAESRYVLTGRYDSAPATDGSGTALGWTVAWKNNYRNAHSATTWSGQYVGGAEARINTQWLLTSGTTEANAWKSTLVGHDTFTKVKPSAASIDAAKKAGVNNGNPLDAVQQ
# [7] = probe aInhba binding on compound microarray – biochemical, small-molecule microarray, 635/667 nm fluorescence, primary screen (AID 1148); details: higher = more signal;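 note: score merges 667nm spot fluorescence with signal-to-noise for antibody binding to printed compounds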
# Torsin-1A (Homo sapiens) [8] = target: Torsin-1A (Homo sapiens) (UniProt O14656); assay: TOR1A wild-type binding on microarray – cell lysate, small-molecule microarray, lysate, 635/667 nm, primary screen (AID 1149); details: COS7 hTOR1A-WT lysate, 635 nm fluorescence, higher = more signal
# Sequence of Torsin-1A (Homo sapiens) (O14656 whole entry, looked up): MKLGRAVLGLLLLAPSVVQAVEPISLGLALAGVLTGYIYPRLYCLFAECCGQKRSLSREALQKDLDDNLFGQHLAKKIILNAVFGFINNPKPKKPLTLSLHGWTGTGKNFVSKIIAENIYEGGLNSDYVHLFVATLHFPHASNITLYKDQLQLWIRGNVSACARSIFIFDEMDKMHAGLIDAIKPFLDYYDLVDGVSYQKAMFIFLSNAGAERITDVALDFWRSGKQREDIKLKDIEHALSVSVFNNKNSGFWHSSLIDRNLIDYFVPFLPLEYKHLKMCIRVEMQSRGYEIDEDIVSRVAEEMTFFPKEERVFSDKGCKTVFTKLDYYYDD
# Torsin-1A (Homo sapiens) [9] = target: Torsin-1A (Homo sapiens) (UniProt O14656); assay: torsin A mutant lysate binding on microarrays – cell lysate, small-molecule microarray, COS7 lysate, 635/667 nm fluorescence, primary screen (AID 1150); details: COS7 hTOR1A mutant lysate, 635 nm fluorescence, higher = more signal;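 note: score pools 667 nm emission and signal to noise measuring lysate protein binding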
# [10] = tested on: Sonic hedgehog protein (Shh); assay: Sonic hedgehog microarray binding compounds – biochemical, small-molecule microarray, 635/667 nm fluorescence, primary screen (AID 1151); details: 635 nm fluorescence, higher = more signal;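 note: Shh protein binding to compounds spotted on small-molecule microarray slides; score combines spot fluorescence intensity with signal-to-noise across triplicate slides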
SMILES,composite z-score [1],z-score [2],z-score [3],z-score [4],z-score [5],composite z-score [6],composite z-score [7],composite z-score (Torsin-1A (Homo sapiens) [8]),composite z-score (Torsin-1A (Homo sapiens) [9]),composite z-score [10]
COc1ccc(C(O)C2C=CC3C(=O)N(c4ccccc4)C(=O)C3N2Nc2ccc(C(C)C)cc2)c2ccccc12 (stereo not given),0.295,0.0927 (inactive),-1.88 (inactive),0.632 (inactive),-0.557 (inactive),1.92,0.216,0.724,1.01,-0.328
Cc1cccc([C@H]2C[C@H]3C(I)=C[C@@H]2C(=O)[C@]32CO2)c1,-0.243,-0.478 (inactive),-0.209 (inactive),1.76 (inactive),1.56 (inactive),-0.0548,-0.0762,-0.404,-0.481,0.0299
COCC(=C=CC[C@H](O)c1cccc(OCCO)c1)C[C@H](O)COCc1ccccc1,0.191,-0.33 (inactive),-0.218 (inactive),5.03 (inactive),1.74 (inactive),-0.599,0.264,2.41,1.31,1.28
[N-]=[N+]=NCc1ccccc1[C@H]1OC(c2ccc(OCCCO)cc2)=N[C@@]1(CCS(=O)(=O)c1ccccc1)C(=O)NCc1ccccc1,0.486,-1.14 (inactive),0.318 (inactive),0.549 (inactive),-0.0054 (inactive),1.25,0.282,0.61,0.563,-0.081
COC(=O)[C@@]1(Cc2ccccc2)[C@H]2c3cc(C(=O)N4CCCC4)n(CCSCCO)c3C[C@H]2CN1C(=O)c1ccccc1,0.554,-1.17 (inactive),0.019 (inactive),0.387 (inactive),2.14 (inactive),1.15,0.545,0.424,0.989,0.0779
C[C@@H]1ON(c2ccc(I)cc2)[C@H](c2ccc(OC(=O)OC(C)(C)C)cc2)[C@H]1C(=O)N1C(=O)OC[C@H]1Cc1ccccc1,0.0472,-1.32 (inactive),-0.829 (inactive),-0.415 (inactive),-0.642 (inactive),0.573,-0.0468,0.0475,0.624,0.639
C=CCC(OC(C)=O)[C@@H]1[C@@H](N(Cc2cccc3ccccc23)C(=O)Cc2ccc(F)cc2)c2cc(OCCCO)ccc2N1C(=O)c1ccc(-c2ccccc2)cc1 (stereo not given in full),0.364,-0.227 (inactive),-0.169 (inactive),1.44 (inactive),0.429 (inactive),-0.153,0.066,0.143,0.102,0.246
O=C1NC(=O)C2C1C=CC(C(O)c1ccccn1)N2Nc1ccc(Cl)cc1Cl (stereo not given),0.0314,0.203 (inactive),-0.595 (inactive),0.0535 (inactive),-0.0259 (inactive),1.16,-0.101,-0.117,0.175,-0.517
C=C(COC)/C(=C/C[C@@H](OC(C)=O)c1ccc(CO)o1)c1cc(C(=O)OC)ccc1OC,-0.0561,0.0759 (inactive),-0.921 (inactive),-0.0602 (inactive),1.12 (inactive),-0.367,-0.0933,-0.5,0.666,1.64
C[C@]1(C(=O)NCCN2CCOCC2)c2ccccc2C(=O)N(Cc2cc(F)cc(C(F)(F)F)c2)[C@H]1c1ccc(CO)cc1,-0.187,-1.39 (inactive),-1.32 (inactive),-0.385 (inactive),-0.909 (inactive),0.0519,0.027,1.82,1.84,1.86
COc1cc2c(cc1O)C(c1ccc(CN3CCCC3)cc1)N(C)CC2 (stereo not given),-0.0821,-0.383 (inactive),0.374 (inactive),-0.231 (inactive),-0.0347 (inactive),-0.317,-0.237,-0.508,0.081,-0.0838
CN1C(=O)[C@@]2(Cc3ccccc3)N=C(c3ccc(OCCCO)cc3)O[C@H]2c2ccccc21,0.634,-4.44 (inactive),-0.458 (inactive),1.04 (inactive),-1.67 (inactive),0.0831,0.382,0.266,-0.0779,1.45
O=C1C2C=CC(C(O)c3cccc(O)c3)N(Nc3ccccc3)C2C(=O)N1c1ccccc1 (stereo not given),-0.105,-2.93 (inactive),-1.06 (inactive),-0.14 (inactive),1.37 (inactive),0.318,-0.0645,-0.338,-0.283,-0.461
O=C(CS)NCCCCCNC(=O)[C@@H]1C[C@@H]2C(=O)N[C@@H](Cc3ccccc3)C(=O)N2[C@@H]1c1cccc(OCCO)c1,0.409,-0.497 (inactive),-0.042 (inactive),0.7 (inactive),0.432 (inactive),-0.0307,-0.787,0.7,1.31,1.49
